Only a selection was taken, and hits are over-represented in it overall.
Dicer processing – human Dicer pre-microRNA cleavage inhibition | Q9UPY3 | cat-ELCCA pre-miR-21 Dicer processing, chemiluminescence; stronger effect = higher value | z-score at 25 µM | 47,000 tested, 6% active | AID 1347074; in the data active means z-score above about 3, passing the limit was not always enough;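 further: higher signal means more uncleaved substrate so more Dicer inhibition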
Hits are given with their value; 0 = inactive.

SMILES	Dicer processing
Cn1c(=O)c2c(nc(NCCO)n2CCCc2ccccc2)n(C)c1=O	0
Cc1ccccc1-c1nc2ccccc2[nH]1	0
COc1ccc(/C(O)=C2\C(=O)C(=O)N(CCN(C)C)C2c2ccccc2F)cc1 (centres undefined)	3.4
c1ccc(-c2ccc(C3Nc4cccc5cccc(c45)N3)cc2)cc1	3.2
CN(CCOC(=O)c1ccc(Cl)cc1)c1nc2cc(Cl)ccc2s1	0
CCOc1ccccc1Oc1c(C)oc2cc(O)ccc2c1=O	0
N#Cc1c(-c2ccc(Cl)c(Cl)c2)cc(-c2ccc(Cl)cc2)[nH]c1=O	0
O=c1c(Oc2ccccc2Cl)c(C(F)(F)F)oc2cc(O)ccc12	3.3
CCOC(=O)c1ccc2nsnc2c1	0
O=C1CC(NCC2CCCO2)C(=O)N1c1ccc(F)cc1 (centres undefined)	0
COc1ccc(-n2nc3ccc(N)cc3n2)cc1	0
Nc1nc(-c2cccnc2)nn1C(=O)Cc1ccccc1	8.2
COc1cc2c(cc1OC)CN(C(=O)CSc1nnc3ccccn13)CC2	0
COc1ccc(/C(O)=C2\C(=O)C(=O)N(CCCN(C)C)C2c2ccccc2)cc1 (centres undefined)	0
Cc1nc2c(cnn2-c2ccccc2)c(=O)n1/N=C/c1cccs1	0
O=C(Nc1ccccc1)NC1CCS(=O)(=O)C1 (centres undefined)	0
CCC12CN3CC(CC)(CN(C1)C3c1cc(Br)ccc1O)C2=O (centres undefined)	0
CCOc1ccc(-n2nc3ccc(N)cc3n2)cc1	0
CCOc1ccc(C2C3=C(CC(C)(C)CC3=O)Nc3cc4c(cc32)OCO4)cc1 (centres undefined)	0
Cc1ccccc1S(=O)(=O)Nc1ccnn1C	0
CC1=CC(C)(C)N(C(=O)Nc2ccccc2)c2ccccc21	3.5
COc1ccc(C(=O)CC(=O)c2cc(Cl)ccc2O)cc1OC	0
Cc1nn(-c2ccc([N+](=O)[O-])cc2)c(N)c1C(N)=S	0
Cc1ccc(-c2nc3cc(NC(=O)c4ccc([N+](=O)[O-])o4)ccc3o2)cc1Br	0
FC(F)(F)c1cc2[nH]c(=S)[nH]c2cc1Cl	0
SMILES	Dicer processing
O=C(O)c1cc2cc(Cc3cccnc3)ccc2o1	3.6
O=C(Cn1cnc([N+](=O)[O-])n1)Nc1ccc(Cl)cc1	4.3
O=[N+]([O-])c1ccc(S(=O)(=O)c2ccccc2)cc1OS(=O)(=O)c1cc(Cl)cc(Cl)c1	0
CCCOC(=O)C1=C(C)NC2=C(C(=O)CC(C)(C)C2)C1c1cccnc1 (centres undefined)	0
O=C(CC1SCCNC1=O)Nc1ccc2c(c1)OCO2 (centres undefined)	0
Cc1onc(-c2ccccc2)c1-c1nc(CSc2ccc(C(F)(F)F)cn2)no1	0
COc1ccccc1C1SCCN1S(=O)(=O)c1ccc(C)cc1C (centres undefined)	0
COC(=O)c1c(C)sc2c(C(F)(F)F)cc(=O)[nH]c12	0
CCOC(=O)c1c[nH]c2ccccc2c1=O	3
Cc1cc(C)n2nc(Sc3ccc([N+](=O)[O-])cn3)nc2n1	0
CCOC(=O)C1=C(C)NC2=C(C(=O)CCC2)C1c1cccc(Br)c1 (centres undefined)	0
Cn1c(=O)n(Cc2ccccc2Br)c2ccccc21	0
FC(F)(F)c1cnc(N2CCCN(C(=S)Nc3ccc(Cl)c(Cl)c3)CC2)c(Cl)c1	0
COC(=O)c1sc(SC)c(-c2ccn(S(=O)(=O)c3ccc(F)cc3F)n2)c1C	0
O=S1(=O)CC2=C(SCC/C2=N\Nc2c(Cl)cc(Cl)cc2Cl)c2cc(Cl)ccc21	0
O=c1c2cc(-c3ccccc3)sc2ncn1Cc1ccccc1Cl	0
O=C(O)c1ccc2nsnc2c1	0
COc1ccc(CN2CCN(Cc3ccc(Br)cc3)CC2)c(OC)c1	0
Nc1cc(-c2ccc(Cl)cc2)nn1-c1ccc(F)cc1	0
COc1cc(O)ccc1C1Nc2ccccc2-c2cc(C)nn21 (centres undefined)	0
CC(=O)n1c2ccccc2c2nc(N)sc21	0
CN(C)c1c(F)cc(C(N)=O)cc1F	3.4
COc1cccc(C2C(C(=O)OC(C)C)=C(C)NC3=C2C(=O)CC(c2ccccc2)C3)c1OC (centres undefined)	7.6
CSc1cccc(NC(=O)c2sc3nc(C)cc(C)c3c2N)c1	0
COC(=O)CSC1=C(C#N)C(c2ccco2)C(C(=O)Nc2ccc(Cl)cc2)=C(C)N1 (centres undefined)	0
SMILES	Dicer processing
CCc1nc2c(sc3nc(C)cc(C)c32)c(=O)o1	0
CC(=O)/C(N=Nc1ccc(C(F)(F)F)cc1)=C(\C)O	0
CCCCOC(=O)c1cccc2c1-c1ccccc1C2=O	0
COC(=O)C1=C(C)NC2=C(C(=O)CC(c3ccc(OC)cc3)C2)C1c1cc(Cl)c(O)c(OC)c1 (centres undefined)	0
CCOC(=O)NNC(=S)Nc1cccc(C)c1	3.8
Cc1ccc(S(=O)(=O)NCCCN(C)C)cc1	0
O=C(O)c1cc(Cl)ccc1I	0
Cc1ccc(S(=O)(=O)N(C(=O)C(C)C)c2ccc3oc(=O)sc3c2)cc1	0

Screening data from PubChem.
